Experimental data published in ChEMBL document CHEMBL4513216, “Probing the Open Global Health Chemical Diversity Library for Multistage-Active Starting Points for Next-Generation Antimalarials” (ACS Infect Dis, 2020).
Hit rate of the full screen: of about 69,000 compounds, about 8,600 (12%) showed an effect of 50% or more. This excerpt belongs to a sample that is enriched for strong results.

System: Plasmodium berghei
Assay: Screen against P. berghei liver stage (PbLuc), transformed with Luciferase, at 10uM
Format: functional, HepG2
Details: tested at 10 uM

Row | SMILES | INHIBITION
1 | CS(=O)(=O)N[C@@H]1CCO[C@]2(CCN(C(=O)c3cnccn3)C2)C1 | 32.4%
2 | Cc1ccc(NC(=O)N2CCN(Cc3ccccn3)CC2)cc1Cl | 42.1%
3 | Cc1ccc(CN2CC3(CCN(S(=O)(=O)c4ccccc4)C3)C2)o1 | 12.4%
4 | Cn1cc(NC(=O)c2cccc(-n3cnnn3)c2)cn1 | 53.7%
5 | C1CCC(NCC2(N3CCOCC3)CCSC2)C1 (stereo unspecified) | 30.8%
6 | NC(=O)NC(=O)CCN1CCN(CC2CC2)c2ccccc21 | 62.4%
7 | CCCc1noc(CN2CCN(c3nccs3)CC2)n1 | -4.16%
8 | CCOC(=O)CNC(=O)C1OC(c2ccccc2)=NN1C(C)=O (stereo unspecified) | -19.1%
9 | Cc1n[nH]c(C)c1CCNC(=O)C1CCCN(Cc2ccco2)C1 (stereo unspecified) | -4.96%
10 | CC(C)N1CCC(C(=O)N2CCCN(c3ccccc3)CC2)CC1 | 33.9%
11 | Cn1ncc(N2CCC(CNC3CC(c4ccccc4)C3)CC2)cc1=O (stereo unspecified) | 63.7%
12 | O=C1[C@@H]2CN(c3ncnc4[nH]ccc34)C[C@]2(C(=O)O)CN1CC1CC1 | 36.6%
13 | c1cc2occc2c(N2CCCC(c3nncn3C3CC3)C2)n1 (stereo unspecified) | 57.5%
14 | CN(C)c1ccc(CN2C[C@@H]3CC[C@H]2CN(C2CCOCC2)C3)cn1 | 53.5%
15 | Cc1nocc1C(=O)N1CCOC2(COCCN(C(C)C)C2)C1 (stereo unspecified) | 20.6%
16 | Fc1cccc(C(NCc2ncc[nH]2)c2ccccn2)c1 (stereo unspecified) | -13.2%
17 | Cc1nc2n(n1)CC(Nc1nc(-c3ccccc3)no1)CC2 (stereo unspecified) | -6.51%
18 | O=C(Nc1cccnc1)C1=Cc2ccccc2OC1 | -25%
19 | O=C(c1ccco1)N1CCCC2(CN(Cc3ccc(F)cc3)CCO2)C1 (stereo unspecified) | -1.83%
20 | COc1ccc(COCC(=O)N2CCC(c3nncn3C)CC2)cc1 | 39.2%
21 | CC(C)n1ccnc1CNC(=O)c1cccc(CCC(C)(C)O)c1 | 54.5%
22 | CCOC(=O)[C@H]1CNC[C@@H]1C(F)(F)F | 35.6%
23 | CC(C)Oc1ncc(C(=O)N2CCCC(C(=O)O)C2)cc1Cl (stereo unspecified) | 23.3%

Row | SMILES | INHIBITION
24 | Cn1cncc1CN1CCC2(CCCN2c2ncccn2)CC1 | 16.9%
25 | Cc1nc(C(=O)N(C)C2CC(=O)N(Cc3ccccc3)C2=O)cs1 (stereo unspecified) | 8.51%
26 | O=C(CCN1CCc2ccccc21)N1CC(C(=O)N2CCOCC2)C1 | 25.6%
27 | COCCn1ccc2c(NC(=O)c3n[nH]c4c3CCC4)cccc21 | 9.57%
28 | Cc1noc(C)c1CN1C[C@H](OCC2CC2)[C@H]2OCCC[C@H]21 | -1.64%
29 | CCCS(=O)(=O)N1C[C@H](N(C)Cc2ccco2)[C@@H]2OCCC[C@@H]21 | 40.4%
30 | O=C(NCc1ccccc1)N1CCC(Oc2ncccc2Cl)CC1 | 22.2%
31 | Cc1c(C)n(CC(O)CN2CCOCC2)c2c(Cl)cccc12 (stereo unspecified) | 56.5%
32 | CCC(CO)N(CC=C(C)C)Cc1ccsc1 (stereo unspecified) | 55%
33 | CSCCC(=O)N1CCN(CC(O)C(C)(C)C)CC1 (stereo unspecified) | -46.4%
34 | Cc1noc(C)c1CN(C)c1ncnc2onc(C)c12 | 74.7%
35 | Cc1ncc(CN2CCCN(Cc3noc(C4CC4)n3)CC2)s1 | -36.1%
36 | Cc1noc([C@@H]2C[C@@H]3CCN(CC4CC4)C[C@H]3O2)n1 | -6.39%
37 | Cc1ccc2cc(CNCCN3CCCC3)c(=O)[nH]c2c1 | 39.7%
38 | Cc1ccc(C(=O)N2CCN(C)C3(CCC(=O)N(C)CC3)C2)c(F)c1 (stereo unspecified) | 15.8%
39 | COc1ccnc(CN2CCCC(CCc3ccccc3)C2)c1OC (stereo unspecified) | 75.7%
40 | O=C(c1ccccc1F)N1CCC2(CC1)CC(Oc1ccccn1)CO2 (stereo unspecified) | 46.6%
41 | CC(C)c1noc(-c2ccnc(-n3cnc(C(=O)O)c3)c2)n1 | -8.35%
42 | Cn1cc(C[C@H]2[C@H](N3CCOCC3)CCN2C2CCOCC2)cn1 | 0.804%
43 | Cc1nc(CN2C[C@@H](CN3CCOCC3)[C@@H](CO)C2)c2ccccn12 | 63.7%
44 | Cn1ccnc1C(=O)N1C[C@@H]2CCN(c3cnccn3)C[C@@H]2C1 | 31.2%
45 | Cc1cc(N2CCCN(c3ccnc(C)c3)CC2)ccn1 | 11.9%
46 | COc1c(CNCc2ccc(C(=O)N(C)C(C)C)cc2)c(C)nn1C | 88.5%

Row | SMILES | INHIBITION
47 | CC(C)CCN(C(=O)c1nc(S(C)(=O)=O)n2ccccc12)C1CC1 | 17.165%
48 | CN(C)C(=O)c1cc(-c2ccc(S(C)(=O)=O)cc2)c2cnn(C)c2n1 | 25.9%
49 | Cc1ccc(N2CCC(c3cc(Cc4ccccc4)n[nH]3)CC2)nn1 | 20.9%
50 | Cc1ccc(C(=O)NCC(O)c2cnn(C)c2)c(Br)c1 (stereo unspecified) | 29.7%
51 | CC(=O)Nc1nc2c(s1)C1(CCN(C)CC1)Nc1ccccc1S2 | 10%
52 | Cc1cc2nc(C3CCCCC3)c(-c3ccnc(NCCO)n3)cn2n1 | 20.4%
53 | CCCC(=O)N1CCOC2(COCCN(CC(=O)NC)C2)C1 (stereo unspecified) | 3.25%
54 | CS(=O)(=O)N1CCC2(CCCN(Cc3ccccn3)C2)C1 (stereo unspecified) | -11.6%
55 | Cn1cc(CN2CCC[C@]3(C[C@H](Oc4ccccn4)CO3)C2)cn1 | 46.4%
56 | O=C(N1CCOCC1)N1C[C@@H]2CC[C@H]1CN(C1Cc3ccccc3C1)C2 | -43.5%
57 | CNc1cc2c(nn1)CCN(C(=O)c1ccc3c(c1)CCC3)C2 | 27.4%
58 | CN(C)C(=O)COC[C@H]1CC[C@@H]2[C@@H](CCN2Cc2ccco2)O1 | -11.6%
59 | Cc1n[nH]cc1C(=O)N1CCCC(c2cccc(-n3ccnc3)n2)C1 (stereo unspecified) | -13.7%
60 | O=S(=O)(N[C@@H]1CCO[C@]2(CCN(CC3CCOCC3)C2)C1)C1CC1 | 1.48%
61 | OCC1COCCN(Cc2cc(C3CCCCC3)no2)C1 (stereo unspecified) | 41%
62 | CCN(Cc1nc(COC)no1)C(=O)CCn1c(C)cc2ccccc21 | 36.7%
63 | Cn1cc(C(=O)NCC2CCN(C(=O)NC3CC3)CC2)cn1 | -16%
64 | CCNc1cc2c(nn1)CCN(C(=O)c1cccc3c1OCCO3)C2 | 3.81%
65 | O=C(c1ccc(F)cc1)N(CCCO)S(=O)(=O)c1cccs1 | 67.4%
66 | Cc1nc(CN2CCC(N(C)Cc3nnc(C4CC4)n3C)C2)cs1 (stereo unspecified) | 7.12%
67 | CC(C)(C)n1ncc2c1NC(=O)CC2c1cccs1 (stereo unspecified) | -0.87%
68 | O=C(C1CCCC1)N1CC2(CCN(C3COC3)C2)OCc2ccccc21 (stereo unspecified) | 53.2%
69 | COc1ccc(C(C)NC(=O)N2CCNC(=O)CC2)cc1F (stereo unspecified) | 74.8%

Row | SMILES | INHIBITION
70 | Cc1[nH]c2cc(C3CCN(C(=O)c4ccccn4)CC3)nn2c(=O)c1C | 29.55%
71 | Clc1ccc2oc(C3CCN(Cc4cccnc4)CC3)nc2c1 | 73.4%
72 | Cn1cc(C2CC(=O)NC23CCN(C(=O)Cc2ccccn2)CC3)cn1 (stereo unspecified) | -7.29%
73 | O=C1CN(C(=O)c2cccc(C(F)(F)F)c2)CC(O)CN1CC1CC1 (stereo unspecified) | 25.3%
74 | O=C(NCC1CCC(c2nnc(-c3cccnc3)o2)CC1)C1CC1 (stereo unspecified) | 50.8%
75 | Cc1nc(O)cc(CN2C[C@H](NC(=O)C3CCCC3)[C@@H](C3CC3)C2)n1 | -69.6%
76 | CCc1cc(-c2cc[nH]n2)nc(N2CCCC2)n1 | 14.6%
77 | O=C(Cc1ccncc1)N1CCC2(CC1)CC(c1ccccc1)CO2 (stereo unspecified) | 95.5%
78 | CN(Cc1nccn1C)C(=O)c1cccc(CCC(C)(C)O)c1 | 39.4%
79 | COc1cc2cc3c(nc2cc1OC)OCCN(Cc1ccco1)C3 | 16.5%
80 | CCS(=O)(=O)NC[C@]12COC[C@H]1CN(Cc1cc(C)on1)C2 | 18.8%
81 | Cc1nc(C2CCCN2CC(=O)N2CCc3ccccc32)no1 (stereo unspecified) | 46.2%
82 | CCSc1nnc(CCNC(=O)OC(C)(C)C)o1 | -17.3%
83 | Cc1nc(CN2CCC3(CCCO3)CC2)c2ccccn12 | 53.6%
84 | CCC(CC)C(=O)N1CCN(Cc2cc(=O)c3ccccc3[nH]2)CC1 | 33.4%
85 | Cc1cc2n(n1)[C@@H](C(F)(F)F)C[C@@H](C1CCCN(C(=O)C(C)C)C1)N2 (stereo partly specified) | 1.5%
86 | O=C(COCC(F)(F)C(F)F)N1CCC2(CCCN(CC3CC3)C2=O)C1 (stereo unspecified) | 27.8%
87 | O=C(c1cc(Br)c[nH]1)N1CCN(Cc2ccco2)CC1 | 55.4%
88 | N#Cc1cn[nH]c1NCc1cc(I)cc(I)c1O | 19.7%
89 | O=C1CCCN1CCCC(=O)N1CCCC(Cc2cccnc2)C1 (stereo unspecified) | 41.2%
90 | Cn1cc(S(=O)(=O)N2CCCC2Cn2ccnc2)cn1 (stereo unspecified) | 34.4%
91 | C[C@H]1C[C@H]2CN(C(=O)CC3CC3)CC[C@H]2O1 | 1.94%
92 | CCC1=N[C@@]2(CC[C@@H]3CN(C(=O)Nc4ccccc4)C[C@@H]32)C(=O)N1CC | 8.67%

Row | SMILES | INHIBITION
93 | Cc1cnn(CC2CCCN2CC(=O)N(C)Cc2ccc(C)o2)c1 (stereo unspecified) | -10.3%
94 | CCN(Cc1ccco1)C(=O)NCC(C)N1CCc2sccc2C1 (stereo unspecified) | -3.72%
95 | COc1ccc(CN2CCN(C(C)c3nc(C4CC4)no3)CC2)cc1 (stereo unspecified) | 40.3%
96 | COc1ccc(Cl)cc1CC(=O)N1CCN(CCO)CC1 | 38.1%
97 | O=C(NCc1ccco1)[C@@]12CCO[C@@H]1CCN(C1CCC1)C2 | 29%
98 | CCCS(=O)(=O)N1CCCC(c2nc(-c3ccccc3)c[nH]2)C1 (stereo unspecified) | 44.4%
99 | O=C(c1ccc2ccc(N3CCN(CC4CC4)CC3)n2c1)N1CCCO1 | 40.8%
100 | Cc1ccc(N2CCCc3sc(C(=O)NCc4ccncc4)nc32)nn1 | 42.5%
101 | Cc1nc(CN2CCCC(NCCCOc3ccc(F)cc3)C2)no1 (stereo unspecified) | 19.4%
102 | CC(NCC1CCN(CCO)CC1)c1cccc(Cl)c1 (stereo unspecified) | 40.4%
103 | O=C(c1ccsc1)N1C[C@H]2CN(Cc3cccnc3)C(=O)[C@H]2C1 | 4.61%
104 | CNC(=O)NCc1nn(-c2ccccc2)c2c1CCC2 | 10.675%
105 | O=C(CN1C(=O)CCNC1=O)N1CCC(c2ccc(F)cc2)C1 (stereo unspecified) | 33.4%
106 | CC(C)Nc1ncnc2c1CCN(C(=O)NCc1cccnc1)CC2 | -1.15%
107 | O=C(Nc1cccnc1)NC1CCN(c2ccccc2OC(F)F)C1 (stereo unspecified) | 56.6%
108 | Cc1nc(CN2C(=O)CCC23CCN(c2ncccc2C)CC3)cs1 | 37.2%
109 | CCCc1nc(NCCCn2ccnc2)c2c(n1)c(C)nn2CC | 17.7%
110 | O=C1CC(NS(=O)(=O)c2ccc(Br)cc2)CN1 (stereo unspecified) | 53.7%
111 | CN1CCC(c2nnc(CN3CCCCC3)n2C)CC1 | 25.4%
